# Screening data deposited in PubChem by PCMD.
# C1s block: human complement C1s inhibition. P09871. purified C1s, fluorogenic AMC substrate, pooled mixtures. mean inhibition % of two 10-compound mixtures (stronger effect = higher value), % at 5 µM (by protocol). actives 0.16% (n = 62,000);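 active = inhibition above 20% in each of the two 10-compound mixture wells holding the compound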
# FXIIa mix inh: blocks human factor XIIa in pooled compound mixtures. P00748. purified FXIIa, fluorogenic substrate. inhibition, % at 5 µM. actives 0.2% (n = 62,000). AID 684
# Cathepsin G inh: cathepsin G (human) inhibition; P08311; purified enzyme, AMC-tetrapeptide fluorescence, pooled mixtures; inhibition, % at 5 µM (by protocol); actives 0.2% (n = 62,000);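 active = inhibition above 20% in each of the two mixture wells holding the compound; inactive = inhibition of 20% or less in either well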
# FXIa mix inh: factor XIa (human) inhibition, mixture screen. P03951. purified FXIa, fluorogenic substrate, pooled mixtures. inhibition, % at 5 µM. actives 0.19% (n = 62,000). AID 680;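 note: each value is inhibition by a whole ten-compound pool holding the compound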
# Numbers stand for hits; . = inactive. The list is not random: actives were taken first. Their share in the collection is about 0.61%. Cut-off read from the data, not from the text of the source, unless noted: active = inhibition above about 20% (passing the limit was not always enough); inactive = the rest.
SMILES,C1s block,FXIIa mix inh,Cathepsin G inh,FXIa mix inh
CCN=C1SCC(=O)N1c1ccc(OC)cc1,.,.,.,.
COc1ccc(S(=O)(=O)n2nc(OC(=O)c3ccccc3)cc2N)cc1,.,.,35,28
CCC(c1nnnn1C(C)(C)C)N1CCN(c2cc(Cl)ccc2C)CC1 (stereo not drawn),.,.,.,.
CCOC(=O)c1c(C)oc2c1c(/C=N/c1ccccn1)c(O)c1ccccc12,.,69.1,.,.
Cc1cccc(-c2c3c(=O)n(C)c(=O)n(C)c3c3cccnn23)c1,.,.,.,.
O=C(NCCN1CCOCC1)c1ccc(-c2ccccc2)cc1,.,.,.,.
O=C(c1cc(-c2ccco2)on1)N1CCN(C(c2ccccc2)c2ccccc2)CC1,.,.,.,.
CC(=O)Nc1cc(OC(=O)c2ccco2)cc(OC(=O)c2ccco2)c1,.,.,.,25
COc1ccc(OC)c(-c2cc(C(=O)Nc3c(C)nn(Cc4ccccc4)c3C)no2)c1,.,.,50,20
COC(=O)c1ccccc1S(=O)(=O)Nc1ccc(OC)nc1,.,.,.,.
O=C(c1nc(-c2ccccc2)n(-c2ccccc2)n1)N1CCN(S(=O)(=O)c2ccccc2)CC1,.,.,.,.
c1cncc(-c2nc3c4ccccc4nc(N4CCC(N5CCCCC5)CC4)n3n2)c1,.,.,.,.
COc1ccc(S(=O)(=O)N2CCC(C(N)=O)CC2)cc1,.,.,.,31
O=C(Nc1ccc(F)cc1)C1CCCCC1,.,.,.,.
CC(=O)c1ccc(-n2nncc2C(C)(C)C)cc1,.,34,.,.
COc1cccc(-c2nnn(CC(=O)NC3CCCC3)n2)c1OC,.,.,.,22
CC1=C2C(CCS2(=O)=O)CC2(C1)C(=O)OC(C)(C)OC2=O (stereo not drawn),.,.,.,.
CN1C(=O)c2cccc(NC(=O)CCc3ccccc3)c2C1=O,.,.,.,.
O=S(=O)(c1ccccc1)c1ccccc1/C=N\O,.,25,.,.
CCn1c(SCC(=O)N2CCCc3ccccc32)nnc1-c1cccs1,.,.,.,.
CN(C)S(=O)(=O)Nc1ccc2c(c1)OCO2,.,.,.,24
O=C(NCc1ccco1)c1noc2c1CCCCC2,.,.,.,.
COc1ccc2c(c1)CCc1c(C(=O)NCCN3CCOCC3)noc1-2,.,.,58,.
O=C1N=C(N2CCOCC2)S/C1=C1\C(=O)N(Cc2ccccc2)c2ccc(Br)cc21,.,.,.,.
COc1ccccc1NC(=O)c1ccc(N)cc1,.,.,.,.
SMILES,C1s block,FXIIa mix inh,Cathepsin G inh,FXIa mix inh
COC(=O)c1cc(OC)c(OC)cc1NC(=O)c1c(-c2ccccc2Cl)noc1C,.,.,.,.
COc1ccc2c(c1)CCc1c(C(=O)Nc3ccc(OC)c(OC)c3)noc1-2,.,.,37,.
COc1ccccc1CNC(=O)c1cnc2ccccn2c1=O,.,.,.,20.9
CCCc1[nH]nc2c1C(c1ccccc1OC)C(C#N)=C(N)O2 (stereo not drawn),.,.,.,.
O=c1oc(-c2cccnc2)nc2ccccc12,.,.,56,.
Cn1c(=O)c2cc(S(=O)(=O)Nc3ccc4c(c3)OCO4)ccc2n(C)c1=O,.,.,.,.
COc1ccc(C(=O)CSc2nc(C)cc(=O)[nH]2)cc1,.,.,.,.
COc1ccccc1N1C(=O)C2C3C=CC(C3)C2C1=O (stereo not drawn),.,21,.,.
CCC(CC)C(=O)Nc1cccc(-c2nc3ccccc3o2)c1,.,.,.,.
COc1ccccc1NC(=O)c1cc(S(=O)(=O)N2CCOCC2)ccc1Cl,.,32.2,.,.
COc1ccc2[nH]c(=O)c(CN(Cc3nnnn3Cc3ccc(F)cc3)CC3CCCO3)cc2c1 (stereo not drawn),.,21,.,.
CC1CCN(S(=O)(=O)c2cccc(C(=O)Nc3ccccn3)c2)CC1,.,.,.,.
CCOC(=O)c1cccc(NC(=O)c2cccs2)c1,.,.,.,.
CC(=O)Cc1nsc(NC(=O)c2ccc(COc3ccccc3)o2)n1,.,.,.,.
CCn1cc(C(=O)N2CCCc3ccccc32)c2cc(OC)c(OC)cc2c1=O,.,.,.,.
COc1cc(NC(=O)c2csc3c2CCCC3)ncn1,.,.,34,.
